Reference: ChEMBL document CHEMBL2218924, “A broad activity screen in support of a chemogenomic map for kinase signalling research and drug discovery” (Biochem J, 2013)

Columns and labels:
[1] = molecular target: T1, Ephrin type-A receptor 3 (Homo sapiens) (UniProt P29320); conditions: at 10 µM
T1 sequence (whole entry): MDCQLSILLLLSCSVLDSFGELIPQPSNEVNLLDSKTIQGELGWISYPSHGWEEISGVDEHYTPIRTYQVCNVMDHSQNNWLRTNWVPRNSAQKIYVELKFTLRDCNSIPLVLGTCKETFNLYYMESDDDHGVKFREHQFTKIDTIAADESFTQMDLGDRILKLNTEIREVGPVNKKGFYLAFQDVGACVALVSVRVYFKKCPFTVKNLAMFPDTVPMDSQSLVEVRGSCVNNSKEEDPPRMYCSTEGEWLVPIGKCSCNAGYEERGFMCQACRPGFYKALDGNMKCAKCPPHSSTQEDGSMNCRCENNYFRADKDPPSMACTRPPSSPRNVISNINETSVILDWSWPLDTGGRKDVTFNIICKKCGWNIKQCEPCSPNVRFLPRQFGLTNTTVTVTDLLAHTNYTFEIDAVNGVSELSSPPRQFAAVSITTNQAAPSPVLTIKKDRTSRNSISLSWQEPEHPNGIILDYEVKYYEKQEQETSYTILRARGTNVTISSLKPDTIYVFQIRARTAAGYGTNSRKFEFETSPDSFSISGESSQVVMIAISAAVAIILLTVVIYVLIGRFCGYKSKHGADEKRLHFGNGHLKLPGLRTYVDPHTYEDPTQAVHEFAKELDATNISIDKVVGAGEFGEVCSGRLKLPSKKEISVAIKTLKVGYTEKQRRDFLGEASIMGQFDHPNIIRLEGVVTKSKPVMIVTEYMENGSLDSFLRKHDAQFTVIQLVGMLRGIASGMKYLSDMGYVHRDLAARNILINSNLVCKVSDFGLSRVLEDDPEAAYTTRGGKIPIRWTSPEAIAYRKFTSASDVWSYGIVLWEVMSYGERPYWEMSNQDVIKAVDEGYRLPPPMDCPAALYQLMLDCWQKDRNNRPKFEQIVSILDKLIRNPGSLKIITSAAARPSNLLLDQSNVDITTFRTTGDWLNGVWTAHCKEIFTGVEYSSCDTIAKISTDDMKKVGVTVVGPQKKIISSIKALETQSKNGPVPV

[2] = molecular target: Ephrin type-A receptor 4 (Homo sapiens) (UniProt P54764); conditions: at 1 µM
[3] = molecular target: Ephrin type-A receptor 4 (Homo sapiens) (UniProt P54764); conditions: at 10 µM
[4] = molecular target: Ephrin type-A receptor 5 (Homo sapiens) (UniProt P54756); conditions: at 1 µM
[5] = molecular target: Ephrin type-A receptor 5 (Homo sapiens) (UniProt P54756); conditions: at 10 µM
[6] = molecular target: Ephrin type-A receptor 7 (Homo sapiens) (UniProt Q15375); conditions: at 1 µM
[7] = molecular target: Ephrin type-A receptor 7 (Homo sapiens) (UniProt Q15375); conditions: at 10 µM
[8] = molecular target: T2, Ephrin type-A receptor 8 (Homo sapiens) (UniProt P29322); conditions: at 1 µM
T2 sequence (whole entry): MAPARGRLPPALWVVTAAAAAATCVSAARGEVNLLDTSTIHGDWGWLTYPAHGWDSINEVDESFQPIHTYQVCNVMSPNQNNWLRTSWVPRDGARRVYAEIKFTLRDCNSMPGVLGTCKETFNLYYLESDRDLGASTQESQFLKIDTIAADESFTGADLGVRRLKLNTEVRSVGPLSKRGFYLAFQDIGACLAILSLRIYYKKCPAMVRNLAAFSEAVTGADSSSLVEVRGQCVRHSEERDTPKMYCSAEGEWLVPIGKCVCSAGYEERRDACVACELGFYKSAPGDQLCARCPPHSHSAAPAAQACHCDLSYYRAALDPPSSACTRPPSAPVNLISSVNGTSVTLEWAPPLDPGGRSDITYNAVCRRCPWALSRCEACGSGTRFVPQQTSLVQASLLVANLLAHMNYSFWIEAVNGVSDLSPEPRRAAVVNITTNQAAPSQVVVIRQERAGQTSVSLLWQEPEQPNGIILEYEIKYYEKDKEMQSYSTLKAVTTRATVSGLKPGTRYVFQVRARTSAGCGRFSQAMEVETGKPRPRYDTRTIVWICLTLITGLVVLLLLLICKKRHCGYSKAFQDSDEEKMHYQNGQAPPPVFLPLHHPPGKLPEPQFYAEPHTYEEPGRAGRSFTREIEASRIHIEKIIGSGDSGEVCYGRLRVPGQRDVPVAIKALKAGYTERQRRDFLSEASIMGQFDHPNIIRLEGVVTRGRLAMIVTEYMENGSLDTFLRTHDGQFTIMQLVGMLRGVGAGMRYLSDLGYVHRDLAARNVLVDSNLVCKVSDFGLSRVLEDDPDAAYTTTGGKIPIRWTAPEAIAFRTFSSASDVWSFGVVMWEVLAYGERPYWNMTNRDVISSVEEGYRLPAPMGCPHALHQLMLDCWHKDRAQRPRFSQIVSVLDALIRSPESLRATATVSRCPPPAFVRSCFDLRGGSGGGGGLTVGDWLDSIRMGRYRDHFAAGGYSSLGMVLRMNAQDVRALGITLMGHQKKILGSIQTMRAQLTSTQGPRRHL

[9] = molecular target: T2, Ephrin type-A receptor 8 (Homo sapiens); conditions: at 10 µM
[10] = molecular target: T3, Ephrin type-B receptor 1 (Homo sapiens) (UniProt P54762); conditions: at 1 µM
T3 sequence (whole entry): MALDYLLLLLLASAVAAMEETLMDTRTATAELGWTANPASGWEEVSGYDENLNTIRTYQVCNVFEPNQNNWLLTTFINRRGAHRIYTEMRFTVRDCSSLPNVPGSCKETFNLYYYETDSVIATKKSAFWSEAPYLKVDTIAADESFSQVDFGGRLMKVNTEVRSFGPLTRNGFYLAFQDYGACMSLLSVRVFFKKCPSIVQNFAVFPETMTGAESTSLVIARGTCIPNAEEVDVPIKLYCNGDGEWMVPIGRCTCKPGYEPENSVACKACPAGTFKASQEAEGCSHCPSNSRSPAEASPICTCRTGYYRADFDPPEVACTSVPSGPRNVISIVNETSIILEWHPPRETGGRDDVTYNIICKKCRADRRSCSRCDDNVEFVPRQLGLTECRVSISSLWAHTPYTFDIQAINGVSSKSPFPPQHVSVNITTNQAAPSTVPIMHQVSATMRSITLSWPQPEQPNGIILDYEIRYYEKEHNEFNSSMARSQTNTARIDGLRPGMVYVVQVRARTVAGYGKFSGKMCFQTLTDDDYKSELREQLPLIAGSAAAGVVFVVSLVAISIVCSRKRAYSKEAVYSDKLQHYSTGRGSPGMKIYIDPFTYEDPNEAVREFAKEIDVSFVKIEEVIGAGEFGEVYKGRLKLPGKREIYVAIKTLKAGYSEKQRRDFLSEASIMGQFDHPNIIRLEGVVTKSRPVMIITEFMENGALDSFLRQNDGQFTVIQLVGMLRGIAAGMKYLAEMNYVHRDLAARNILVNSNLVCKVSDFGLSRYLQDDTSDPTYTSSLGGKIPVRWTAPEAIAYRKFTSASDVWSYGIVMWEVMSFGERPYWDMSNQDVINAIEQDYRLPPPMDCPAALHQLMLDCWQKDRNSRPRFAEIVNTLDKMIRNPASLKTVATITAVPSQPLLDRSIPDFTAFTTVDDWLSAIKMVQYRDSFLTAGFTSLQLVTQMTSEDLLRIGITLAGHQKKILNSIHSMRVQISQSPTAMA

[11] = molecular target: T3, Ephrin type-B receptor 1 (Homo sapiens); conditions: at 10 µM
[12] = molecular target: T4, Ephrin type-B receptor 2 (Homo sapiens) (UniProt P29323); conditions: at 1 µM
T4 sequence (whole entry): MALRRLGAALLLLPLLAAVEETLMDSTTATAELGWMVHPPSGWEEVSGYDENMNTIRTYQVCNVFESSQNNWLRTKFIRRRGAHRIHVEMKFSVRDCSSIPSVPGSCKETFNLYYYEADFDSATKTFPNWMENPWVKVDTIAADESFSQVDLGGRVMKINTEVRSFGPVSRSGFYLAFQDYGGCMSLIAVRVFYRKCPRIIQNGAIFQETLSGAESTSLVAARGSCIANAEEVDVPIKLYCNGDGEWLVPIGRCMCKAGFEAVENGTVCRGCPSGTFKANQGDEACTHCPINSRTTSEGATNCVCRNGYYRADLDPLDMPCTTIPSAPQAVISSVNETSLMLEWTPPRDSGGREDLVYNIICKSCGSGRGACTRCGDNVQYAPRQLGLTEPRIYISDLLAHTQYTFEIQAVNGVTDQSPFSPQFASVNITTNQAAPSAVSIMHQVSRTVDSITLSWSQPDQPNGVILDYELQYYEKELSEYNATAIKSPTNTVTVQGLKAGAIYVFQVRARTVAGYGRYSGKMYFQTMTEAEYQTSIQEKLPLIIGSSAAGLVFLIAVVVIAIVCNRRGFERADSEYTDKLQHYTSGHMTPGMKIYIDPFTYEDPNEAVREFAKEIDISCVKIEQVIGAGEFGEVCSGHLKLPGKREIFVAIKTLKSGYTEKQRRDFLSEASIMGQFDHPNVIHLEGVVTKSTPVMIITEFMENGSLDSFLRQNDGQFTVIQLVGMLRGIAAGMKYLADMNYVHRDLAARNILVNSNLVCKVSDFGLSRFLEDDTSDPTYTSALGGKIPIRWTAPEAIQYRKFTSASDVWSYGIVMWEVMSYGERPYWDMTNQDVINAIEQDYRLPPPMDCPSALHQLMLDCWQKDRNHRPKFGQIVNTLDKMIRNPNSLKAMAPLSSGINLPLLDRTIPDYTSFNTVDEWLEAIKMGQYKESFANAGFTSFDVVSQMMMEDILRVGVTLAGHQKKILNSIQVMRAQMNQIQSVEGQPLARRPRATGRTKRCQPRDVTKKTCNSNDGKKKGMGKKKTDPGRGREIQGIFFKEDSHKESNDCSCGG

[13] = molecular target: T4, Ephrin type-B receptor 2 (Homo sapiens); conditions: at 10 µM
[14] = molecular target: T5, Ephrin type-B receptor 3 (Homo sapiens) (UniProt P54753); conditions: at 1 µM
T5 sequence (whole entry): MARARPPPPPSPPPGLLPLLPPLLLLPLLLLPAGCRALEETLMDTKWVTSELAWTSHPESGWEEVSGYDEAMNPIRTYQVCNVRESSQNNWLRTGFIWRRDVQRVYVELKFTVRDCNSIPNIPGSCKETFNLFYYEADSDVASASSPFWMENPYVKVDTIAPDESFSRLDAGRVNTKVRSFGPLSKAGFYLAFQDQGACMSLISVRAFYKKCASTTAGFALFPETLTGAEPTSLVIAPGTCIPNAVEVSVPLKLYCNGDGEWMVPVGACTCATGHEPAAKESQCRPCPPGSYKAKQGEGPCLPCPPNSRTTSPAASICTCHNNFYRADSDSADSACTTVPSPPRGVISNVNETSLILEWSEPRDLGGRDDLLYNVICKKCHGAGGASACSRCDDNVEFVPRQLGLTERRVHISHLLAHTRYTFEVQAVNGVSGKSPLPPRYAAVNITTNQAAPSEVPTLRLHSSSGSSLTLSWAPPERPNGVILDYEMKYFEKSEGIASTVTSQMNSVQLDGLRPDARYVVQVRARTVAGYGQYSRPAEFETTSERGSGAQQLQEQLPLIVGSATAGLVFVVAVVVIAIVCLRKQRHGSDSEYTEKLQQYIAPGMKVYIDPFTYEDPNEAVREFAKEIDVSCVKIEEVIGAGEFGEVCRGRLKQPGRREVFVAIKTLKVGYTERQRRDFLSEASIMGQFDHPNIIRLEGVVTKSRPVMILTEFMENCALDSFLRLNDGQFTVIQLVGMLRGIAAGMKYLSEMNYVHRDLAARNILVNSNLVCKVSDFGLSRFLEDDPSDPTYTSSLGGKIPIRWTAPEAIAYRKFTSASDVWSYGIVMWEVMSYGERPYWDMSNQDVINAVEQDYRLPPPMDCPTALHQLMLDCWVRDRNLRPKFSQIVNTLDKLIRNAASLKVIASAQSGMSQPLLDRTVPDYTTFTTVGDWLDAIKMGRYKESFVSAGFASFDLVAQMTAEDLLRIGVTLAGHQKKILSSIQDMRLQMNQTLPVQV

[15] = molecular target: T5, Ephrin type-B receptor 3 (Homo sapiens); conditions: at 10 µM
[16] = molecular target: T6, Ephrin type-B receptor 4 (Homo sapiens) (UniProt P54760); conditions: at 1 µM
T6 sequence (whole entry): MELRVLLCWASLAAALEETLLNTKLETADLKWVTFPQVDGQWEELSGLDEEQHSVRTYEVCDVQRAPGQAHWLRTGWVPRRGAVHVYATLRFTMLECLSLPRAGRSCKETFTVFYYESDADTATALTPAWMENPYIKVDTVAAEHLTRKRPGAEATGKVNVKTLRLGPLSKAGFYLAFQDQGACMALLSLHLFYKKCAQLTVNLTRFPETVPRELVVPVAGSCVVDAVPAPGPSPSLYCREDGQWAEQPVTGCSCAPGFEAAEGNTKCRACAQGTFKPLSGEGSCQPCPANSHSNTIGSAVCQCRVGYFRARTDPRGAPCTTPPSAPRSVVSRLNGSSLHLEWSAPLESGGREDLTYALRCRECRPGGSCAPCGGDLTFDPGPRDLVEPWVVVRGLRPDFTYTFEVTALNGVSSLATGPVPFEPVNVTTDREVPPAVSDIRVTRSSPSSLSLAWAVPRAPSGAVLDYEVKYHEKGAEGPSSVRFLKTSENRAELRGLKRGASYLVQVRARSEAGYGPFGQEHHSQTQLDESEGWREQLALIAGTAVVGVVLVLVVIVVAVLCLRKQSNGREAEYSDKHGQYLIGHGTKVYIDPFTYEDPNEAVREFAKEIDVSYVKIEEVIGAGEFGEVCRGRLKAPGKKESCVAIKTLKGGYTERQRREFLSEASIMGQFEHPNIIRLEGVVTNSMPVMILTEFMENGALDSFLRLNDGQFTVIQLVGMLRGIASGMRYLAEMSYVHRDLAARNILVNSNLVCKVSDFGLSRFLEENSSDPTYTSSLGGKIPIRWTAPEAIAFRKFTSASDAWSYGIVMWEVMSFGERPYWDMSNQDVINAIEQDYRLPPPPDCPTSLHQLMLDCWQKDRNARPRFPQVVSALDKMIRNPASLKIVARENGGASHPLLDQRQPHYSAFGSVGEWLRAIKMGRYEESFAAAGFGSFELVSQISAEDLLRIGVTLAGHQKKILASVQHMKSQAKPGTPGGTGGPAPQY

[17] = molecular target: T6, Ephrin type-B receptor 4 (Homo sapiens); conditions: at 10 µM
[18] = molecular target: Receptor tyrosine-protein kinase erbB-4 (Homo sapiens) (UniProt Q15303); conditions: at 1 µM
[19] = molecular target: Receptor tyrosine-protein kinase erbB-4 (Homo sapiens) (UniProt Q15303); conditions: at 10 µM
[20] = molecular target: Focal adhesion kinase 1 (Homo sapiens) (UniProt Q05397); conditions: at 1 µM

Chain of Ephrin type-A receptor 5 (Homo sapiens) (P54756 whole entry): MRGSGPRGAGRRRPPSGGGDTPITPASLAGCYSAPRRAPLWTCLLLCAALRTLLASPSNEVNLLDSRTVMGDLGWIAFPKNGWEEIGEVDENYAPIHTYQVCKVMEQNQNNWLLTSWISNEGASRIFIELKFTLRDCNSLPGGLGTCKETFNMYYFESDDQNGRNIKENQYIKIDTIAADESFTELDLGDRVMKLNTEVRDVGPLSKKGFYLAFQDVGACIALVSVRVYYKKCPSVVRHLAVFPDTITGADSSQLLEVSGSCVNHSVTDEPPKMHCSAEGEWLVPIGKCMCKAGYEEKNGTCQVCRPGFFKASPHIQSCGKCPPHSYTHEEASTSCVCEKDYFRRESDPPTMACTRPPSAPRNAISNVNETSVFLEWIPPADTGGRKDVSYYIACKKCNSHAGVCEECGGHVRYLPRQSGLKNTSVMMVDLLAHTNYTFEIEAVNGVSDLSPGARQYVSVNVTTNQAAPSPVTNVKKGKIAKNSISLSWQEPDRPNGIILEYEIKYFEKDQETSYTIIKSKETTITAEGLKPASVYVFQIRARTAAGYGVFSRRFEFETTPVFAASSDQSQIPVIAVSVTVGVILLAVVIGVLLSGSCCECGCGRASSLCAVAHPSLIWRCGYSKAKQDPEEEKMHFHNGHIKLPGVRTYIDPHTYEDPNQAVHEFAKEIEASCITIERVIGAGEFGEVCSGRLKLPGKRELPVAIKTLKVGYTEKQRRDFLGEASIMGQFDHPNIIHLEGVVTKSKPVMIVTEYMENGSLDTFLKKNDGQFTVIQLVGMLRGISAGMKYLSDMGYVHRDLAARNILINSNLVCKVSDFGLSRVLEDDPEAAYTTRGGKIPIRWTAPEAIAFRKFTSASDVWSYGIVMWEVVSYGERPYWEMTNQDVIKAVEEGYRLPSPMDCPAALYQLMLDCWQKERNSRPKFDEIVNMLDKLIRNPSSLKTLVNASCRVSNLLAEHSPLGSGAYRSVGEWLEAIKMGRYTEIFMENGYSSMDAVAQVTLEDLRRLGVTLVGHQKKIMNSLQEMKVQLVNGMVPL
Chain of Ephrin type-A receptor 4 (Homo sapiens) (P54764 whole entry): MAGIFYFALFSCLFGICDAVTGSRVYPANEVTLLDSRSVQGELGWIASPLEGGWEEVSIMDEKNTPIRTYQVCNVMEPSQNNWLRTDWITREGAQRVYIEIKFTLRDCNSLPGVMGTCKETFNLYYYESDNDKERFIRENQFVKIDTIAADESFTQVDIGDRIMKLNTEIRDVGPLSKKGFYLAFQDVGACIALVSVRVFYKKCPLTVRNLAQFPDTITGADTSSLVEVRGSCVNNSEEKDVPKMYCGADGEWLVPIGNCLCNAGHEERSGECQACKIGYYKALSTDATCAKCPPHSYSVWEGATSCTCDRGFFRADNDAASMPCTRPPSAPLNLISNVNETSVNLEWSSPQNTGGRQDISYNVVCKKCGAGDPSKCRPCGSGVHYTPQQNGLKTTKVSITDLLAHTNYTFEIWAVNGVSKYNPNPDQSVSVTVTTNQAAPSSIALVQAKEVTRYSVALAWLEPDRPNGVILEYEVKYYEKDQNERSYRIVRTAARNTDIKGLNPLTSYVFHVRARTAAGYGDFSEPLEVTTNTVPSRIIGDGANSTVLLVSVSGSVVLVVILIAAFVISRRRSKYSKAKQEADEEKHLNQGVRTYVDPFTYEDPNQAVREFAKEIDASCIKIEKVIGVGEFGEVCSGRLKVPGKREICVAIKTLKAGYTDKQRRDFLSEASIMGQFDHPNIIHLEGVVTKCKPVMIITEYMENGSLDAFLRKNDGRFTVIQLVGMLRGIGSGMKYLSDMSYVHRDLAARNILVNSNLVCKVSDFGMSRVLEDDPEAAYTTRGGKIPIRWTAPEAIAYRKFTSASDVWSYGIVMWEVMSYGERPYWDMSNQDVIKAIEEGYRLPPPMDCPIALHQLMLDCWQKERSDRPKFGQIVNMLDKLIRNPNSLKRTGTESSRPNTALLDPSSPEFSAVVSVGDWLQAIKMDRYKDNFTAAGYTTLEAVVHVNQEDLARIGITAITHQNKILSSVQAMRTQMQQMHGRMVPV
Chain of Receptor tyrosine-protein kinase erbB-4 (Homo sapiens) (Q15303 whole entry): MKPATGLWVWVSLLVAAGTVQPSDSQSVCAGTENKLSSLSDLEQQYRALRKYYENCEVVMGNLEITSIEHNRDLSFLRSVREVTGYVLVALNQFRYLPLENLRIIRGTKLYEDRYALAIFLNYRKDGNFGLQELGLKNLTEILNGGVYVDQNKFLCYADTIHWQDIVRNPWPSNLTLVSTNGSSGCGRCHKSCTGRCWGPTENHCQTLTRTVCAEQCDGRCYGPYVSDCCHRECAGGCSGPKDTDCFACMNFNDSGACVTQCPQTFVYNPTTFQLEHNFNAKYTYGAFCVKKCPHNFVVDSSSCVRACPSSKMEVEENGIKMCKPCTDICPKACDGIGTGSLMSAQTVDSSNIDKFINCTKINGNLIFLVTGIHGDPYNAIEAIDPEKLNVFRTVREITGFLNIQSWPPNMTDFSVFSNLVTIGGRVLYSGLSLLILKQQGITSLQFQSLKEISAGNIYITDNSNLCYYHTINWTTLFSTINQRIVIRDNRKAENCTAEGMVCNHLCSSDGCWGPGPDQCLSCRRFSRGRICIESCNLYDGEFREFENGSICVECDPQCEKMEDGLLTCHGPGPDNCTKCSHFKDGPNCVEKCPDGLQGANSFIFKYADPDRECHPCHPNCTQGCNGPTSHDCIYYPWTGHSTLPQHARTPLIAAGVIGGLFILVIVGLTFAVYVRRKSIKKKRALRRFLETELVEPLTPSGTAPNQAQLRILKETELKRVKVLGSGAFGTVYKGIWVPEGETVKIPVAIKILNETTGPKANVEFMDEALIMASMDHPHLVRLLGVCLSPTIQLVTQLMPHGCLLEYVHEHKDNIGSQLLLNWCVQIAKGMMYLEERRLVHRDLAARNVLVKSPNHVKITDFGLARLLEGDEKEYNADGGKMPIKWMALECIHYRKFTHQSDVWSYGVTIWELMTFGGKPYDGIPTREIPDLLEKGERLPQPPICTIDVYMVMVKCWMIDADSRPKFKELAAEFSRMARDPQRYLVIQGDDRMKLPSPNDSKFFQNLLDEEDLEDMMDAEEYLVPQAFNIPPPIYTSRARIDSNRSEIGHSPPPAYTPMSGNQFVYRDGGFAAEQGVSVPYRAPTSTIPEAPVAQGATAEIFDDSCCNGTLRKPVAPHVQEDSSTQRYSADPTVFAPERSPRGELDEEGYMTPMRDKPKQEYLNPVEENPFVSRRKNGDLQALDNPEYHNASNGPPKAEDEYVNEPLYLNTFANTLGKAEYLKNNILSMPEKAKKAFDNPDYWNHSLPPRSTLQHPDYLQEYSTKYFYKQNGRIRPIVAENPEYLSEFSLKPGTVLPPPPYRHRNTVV
Chain of Ephrin type-A receptor 7 (Homo sapiens) (Q15375 28-998 limits assumed): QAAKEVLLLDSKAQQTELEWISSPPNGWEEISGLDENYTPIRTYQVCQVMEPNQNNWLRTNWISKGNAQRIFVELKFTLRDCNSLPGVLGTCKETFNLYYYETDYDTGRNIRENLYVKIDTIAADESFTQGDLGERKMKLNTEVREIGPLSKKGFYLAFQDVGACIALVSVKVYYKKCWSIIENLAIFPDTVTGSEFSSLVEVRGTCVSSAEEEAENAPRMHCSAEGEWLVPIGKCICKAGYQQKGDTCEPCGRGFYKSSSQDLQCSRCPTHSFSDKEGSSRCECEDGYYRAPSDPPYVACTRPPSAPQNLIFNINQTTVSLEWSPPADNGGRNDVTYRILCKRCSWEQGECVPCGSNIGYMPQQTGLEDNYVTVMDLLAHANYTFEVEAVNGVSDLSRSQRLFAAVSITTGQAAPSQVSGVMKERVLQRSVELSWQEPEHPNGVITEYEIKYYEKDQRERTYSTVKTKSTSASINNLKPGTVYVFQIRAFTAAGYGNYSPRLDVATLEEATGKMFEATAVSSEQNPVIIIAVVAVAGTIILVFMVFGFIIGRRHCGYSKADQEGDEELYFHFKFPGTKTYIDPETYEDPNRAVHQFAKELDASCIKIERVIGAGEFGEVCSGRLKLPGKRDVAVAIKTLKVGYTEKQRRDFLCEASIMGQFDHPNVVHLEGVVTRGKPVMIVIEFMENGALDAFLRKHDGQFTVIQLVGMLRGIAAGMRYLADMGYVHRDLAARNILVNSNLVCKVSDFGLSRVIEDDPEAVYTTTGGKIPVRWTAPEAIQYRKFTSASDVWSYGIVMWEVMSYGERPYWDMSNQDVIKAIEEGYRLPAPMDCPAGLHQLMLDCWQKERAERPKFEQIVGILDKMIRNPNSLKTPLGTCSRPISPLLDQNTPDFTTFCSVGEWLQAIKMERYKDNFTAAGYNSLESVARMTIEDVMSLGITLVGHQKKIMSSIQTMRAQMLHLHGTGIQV

CC(C)(C)n1nc(Cc2cccc3ccccc23)c2c(N)ncnc21
residual activity [1]: 8%
residual activity [2]: 47%
residual activity [3]: 5%
residual activity [4]: 21%
residual activity [5]: 5%
residual activity [6]: 89%
residual activity [7]: 33%
residual activity [8]: 33%
residual activity [9]: 6%
residual activity [10]: 13%
residual activity [11]: 0%
residual activity [12]: 3%
residual activity [13]: -1%
residual activity [14]: 112% (inactive)
residual activity [15]: 12%
residual activity [16]: 3%
residual activity [17]: -3%
residual activity [18]: 51%
residual activity [19]: 8%
residual activity [20]: 122%
